An excerpt weighted towards active compounds, which were near 3.5% of everything screened.
FBA Mtb inh: Mtb fructose-bisphosphate aldolase inhibition. AID 588726. 360,000 compounds, 2.3% hits. inhibition, % at 1 µM. P9WQA3. purified M. tuberculosis FBA, fluorescence read-out; in the data active = inhibition above about 27%
FadD28 binding: blocks FadD28 binding to the bisubstrate probe; fluorescence polarization; inhibition, % at 12.5 µM; 360,000 compounds, 0.22% hits; AID 588549; in the data active = inhibition above about 8.5%, passing the limit was not always enough
GDH-TPI counter: GDH-TPI coupled enzyme inhibition counter-screen; GDH-TPI coupled enzyme counterscreen, NADH absorbance; 360,000 compounds, 1.2% hits; inhibition, % at 4.8 µM; in the data active = inhibition above about 30%
Rv3671c inh: inhibits the M. tuberculosis serine protease Rv3671c. P9WHR9. 320,000 compounds, 0.048% hits. inhibition, % at 5.96 µM; in the data active = inhibition above about 38%;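 note: extracellular domain of Rv3671c used as enzyme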
Target sequence (P9WHR9 whole entry, looked up, the tested form may be a part): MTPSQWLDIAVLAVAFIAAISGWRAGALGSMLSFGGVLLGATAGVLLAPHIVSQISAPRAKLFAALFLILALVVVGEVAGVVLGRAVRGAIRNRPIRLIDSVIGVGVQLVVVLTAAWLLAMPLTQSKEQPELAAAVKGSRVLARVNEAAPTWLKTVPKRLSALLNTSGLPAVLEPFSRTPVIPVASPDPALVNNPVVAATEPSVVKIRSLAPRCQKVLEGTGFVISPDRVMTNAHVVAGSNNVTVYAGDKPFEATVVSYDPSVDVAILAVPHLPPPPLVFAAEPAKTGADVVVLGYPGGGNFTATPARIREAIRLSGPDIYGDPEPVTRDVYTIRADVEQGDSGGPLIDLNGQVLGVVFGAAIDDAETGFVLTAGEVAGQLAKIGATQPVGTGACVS
Mtb hypoxia rep: inhibitors of hypoxia-regulated fluorescent reporter in Mycobacterium tuberculosis. 300,000 compounds, 0.1% hits. fluorescence inhibition, % (no concentration beside the values). AID 1159583. M. tuberculosis hypoxia-regulated fluorescent reporter, fluorescence; in the data active = fluorescence inhibition mostly above about 23%, no sharp cut-off; inactive = mostly below about 17%
Mtb UGM inh: Mtb UDP-galactopyranose mutase inhibition; P9WIQ1; 320,000 compounds, 0.06% hits; inhibition, % at 10 µM; purified UGM, fluorescence polarization probe displacement; in the data active = inhibition above about 10%, passing the limit was not always enough
A number is an active result; . = inactive; ? = inconclusive; / = no result shown; + = active, no number.

SMILES	FBA Mtb inh	FadD28 binding	GDH-TPI counter	Rv3671c inh	Mtb hypoxia rep	Mtb UGM inh
O=C1C2C(C(=O)N1N=Cc1ccc([N+](=O)[O-])o1)C1C=CC2C12CC2 (configuration not stated)	/	/	/	/	.	/
Cc1c(O)c(CN2CCCCC2)cc2c3c(c(=O)oc12)CCC3	+	.	.	.	.	.
COc1ccc(N(CC(=O)NN=Cc2ccc(OC3CSC3)cc2)S(=O)(=O)c2ccccc2)cc1	/	/	/	/	.	/
COc1ccc(-c2nnc(Nc3nc4c(OC)cccc4s3)o2)c(OC)c1	60	.	69	.	.	.
COc1ccc(C(=O)OCC(=O)NC(=O)NC2CCCC2)cc1OC	.	.	.	.	.	.
Cc1ccc(C)c(C(=O)OCC(=O)NC(=O)NCc2ccccc2)c1	.	.	.	/	/	/
CCN(CC)S(=O)(=O)c1ccc2nc(NC(=O)c3ccco3)sc2c1	.	.	.	.	.	.
NC(=O)COc1ccc2cc(-c3ccc(F)cc3)c(=O)oc2c1	+	.	.	.	.	.
COc1ccccc1-c1cc(C(F)(F)F)c(C#N)c(=O)[nH]1	+	.	.	.	.	.
C=C(C)C(=O)Nc1cccc(C2=NOC3(C2)CC(C(N)=O)N(C(=O)CC#N)C3)c1 (configuration not stated)	/	/	/	/	.	/
Nc1ccc(C(=O)NN=Cc2cccc(Oc3ccccc3)c2)cc1	/	/	/	/	.	/
COc1ccc(-n2c(/C=C/c3ccc(O)cc3)nc3ccccc3c2=O)cc1	.	.	57	.	.	.
Cc1cc2nc(CO)[nH]c2cc1C	.	.	.	.	.	.
CCOC(=O)C1CCCN(C(=O)c2ccc(OCC)cc2)C1 (configuration not stated)	+	.	.	.	.	.
NC1=NCC(c2ccccc2)N1CCc1cc(C(F)(F)F)cc(C(F)(F)F)c1 (configuration not stated)	/	/	/	/	.	/
Cc1ccc(-n2c(=O)c(C#N)cc3c(=O)n4ccccc4nc32)cc1	149	.	.	.	.	.
Cc1nc2c(C#N)cnn2c2c1CCN(Cc1ccccc1)N2C	.	.	43.9	.	.	.
CCOC(=O)C1C2COc3ccc(C)cc3C2N2C(=O)CN(CC3CCCO3)C(=O)[C@@]12C (some centres not stated)	/	/	/	/	.	/
CCOC(=O)N1CCN(Cc2cc(=O)oc3ccc4ccccc4c23)CC1	.	.	.	.	/	.
CN(N=Cc1ccccc1O)C(=S)c1ccccc1	/	/	/	/	.	/
CC(NC(=O)/C(C#N)=C/c1ccco1)c1ccccc1 (configuration not stated)	.	.	52	.	.	.
CN1CCN(C(=O)c2cc3c(=O)n4ccccc4nc3s2)CC1	+	.	.	.	.	.
O=C(COc1ccccc1/C=C\c1nc(O)c([N+](=O)[O-])c(=O)[nH]1)Nc1ccccc1	.	.	.	/	.	/
CN(Cc1ccccc1)C1=CC(=[N+]2CCCC2)CC(C)(C)C1	.	.	52	.	.	.
CC(C)CN(C(=O)c1ccc(-n2cncn2)c([N+](=O)[O-])c1)C1CCS(=O)(=O)C1 (configuration not stated)	.	22	.	.	.	.
SMILES	FBA Mtb inh	FadD28 binding	GDH-TPI counter	Rv3671c inh	Mtb hypoxia rep	Mtb UGM inh
CCCCCCCCCCCCCCCC[n+]1ccc(C(N)=O)cc1	.	22	.	.	.	.
CN(C)CCCN1C(=O)c2cccc3cccc(c23)C1=O	34	.	.	.	.	.
COc1cc(S(=O)(=O)Nc2ccc(C)cc2)ccc1N=Cc1c(C)c(C#N)c(=O)n(C)c1O	.	.	.	.	/	?
Cc1cc(Cl)cc2c(N=Nc3ccccc3C(=O)O)c(O)[nH]c12	.	.	.	.	.	.
N#CCC(=O)NN=Cc1ccc(Sc2nc3ccccc3s2)o1	/	/	/	/	.	/
Oc1ccccc1N=Cc1sc2ccccc2c1Cl	.	.	.	.	37	.
Cc1cc(/C=C2\C(=O)NN(c3ccccc3)C2=O)c(C)n1-c1ccccc1O	.	.	34	.	.	.
CCOC(=O)c1c(NC(=O)c2c(N)n(CCCOC)c3nc4ccccc4nc23)sc2c1CCCC2	.	.	.	.	.	.
CCOC(=O)C1=CCC(c2cc(OC)c(OC)c(OC)c2)N(S(=O)(=O)c2ccc(C)cc2)C1C(=O)OCC (configuration not stated)	/	/	/	/	.	/
